For test [1], the system named is PRMT1 (protein arginine N-methyltransferase 1). Put plainly: small molecules binding arginine methyltransferase PRMT1 – biochemical, small-molecule microarray, 635 nm fluorescence, primary screen (AID 1088).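 Also: binding of Prmt1 protein to compounds spotted on small-molecule microarray slides.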 As to conditions: higher = more signal.
Test [2] is described as follows: growth effects on S. cerevisiae YJM789 – YJM789 clinical isolate, OD600, 24 h, basal, primary screen (AID 1089).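 Also: growth of clinical yeast isolate S. cerevisiae YJM 789 seeded 1000 cells per well; test concentration not given here.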 The settings on record: higher = more signal, called active from +8 up or from −8 down.
Test [3] can be described thus: S. pombe growth modifiers, basal conditions – strain 972, OD600, 24 h, no modulator, primary screen (AID 1090).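 Also: basal condition with compound alone and no growth modifier present; test concentration not given here.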 The settings on record: S. pombe 972 growth, higher = more signal, called active from +8 up or from −8 down.
The nature of test [4]: budding yeast growth modifiers under rapamycin – strain BY4716, OD600, 96 h, primary screen (AID 1091). Also: test concentration not given here. As to conditions: S. cerevisiae BY4716 + rapamycin, higher = more signal, called active from +8 up or from −8 down.
The target of test [5] is Torsin-1A-interacting protein 2 (Homo sapiens) (UniProt Q8NFQ8). The test can be described thus: small molecules binding lysate-expressed LULL1 – cell lysate, human LULL1 lysate, 635/667 nm fluorescence, primary screen (AID 1092).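 Also: probe is lysate of COS7 cells overexpressing human LULL1; score merges per-feature 667 nm fluorescence with signal-to-noise.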 The settings on record: small-molecule microarray, hLULL1 lysate binding, 635 nm fluorescence; higher = more signal.
Test [6] is described as follows: optical density change of DRC41 E. coli – strain DRC41, OD650, 24 h, E. coli filamentation project, primary screen (AID 1093).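 Also: MC1000 strain lacking acrAB efflux and sulA so SOS filamentation is blocked; test concentration not given here.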 The settings on record: E. coli DRC41 growth, higher = more signal, called active from +8 up or from −8 down.
Test [7] in a line: probe aLefty2 binding to arrayed compounds – biochemical, biotinylated probe, 635/667 nm fluorescence, primary screen (AID 1094).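 Also: score merges spot fluorescence near 667 nm with spot signal-to-noise ratio.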 The settings on record: small-molecule microarray, higher = more signal.
For test [8], the system named is Noggin (protein binding on small-molecule microarray). The test can be described thus: small molecules binding Noggin protein – biochemical, 635/667 nm fluorescence, primary screen (AID 1095).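 Also: score merges 667 nm feature fluorescence with signal to noise over triplicate slides.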 The settings on record: 635 nm fluorescence, higher = more signal.
The target in test [9] is Neurogenic locus notch homolog protein 3 (Homo sapiens) (UniProt Q9UM47). The test can be described thus: small molecules binding NOTCH3 protein – biochemical, 635/667 nm fluorescence, primary screen (AID 1096). As to conditions: small-molecule microarray, 635 nm fluorescence, higher = more signal.
A short description of test [10]: probe aEGFR binding to arrayed compounds – biochemical, biotinylated probe, 635/667 nm fluorescence, primary screen (AID 1097).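 Also: probe is a biotinylated anti-EGFR antibody binding compounds printed on slides; score combines fluorescence near 667 nm and signal to noise of each spot.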 As to conditions: small-molecule microarray, higher = more signal.

The structures appear in SMILES notation. The source made the active and inactive calls.

Sequence of Neurogenic locus notch homolog protein 3 (Homo sapiens) (Q9UM47 whole entry, looked up): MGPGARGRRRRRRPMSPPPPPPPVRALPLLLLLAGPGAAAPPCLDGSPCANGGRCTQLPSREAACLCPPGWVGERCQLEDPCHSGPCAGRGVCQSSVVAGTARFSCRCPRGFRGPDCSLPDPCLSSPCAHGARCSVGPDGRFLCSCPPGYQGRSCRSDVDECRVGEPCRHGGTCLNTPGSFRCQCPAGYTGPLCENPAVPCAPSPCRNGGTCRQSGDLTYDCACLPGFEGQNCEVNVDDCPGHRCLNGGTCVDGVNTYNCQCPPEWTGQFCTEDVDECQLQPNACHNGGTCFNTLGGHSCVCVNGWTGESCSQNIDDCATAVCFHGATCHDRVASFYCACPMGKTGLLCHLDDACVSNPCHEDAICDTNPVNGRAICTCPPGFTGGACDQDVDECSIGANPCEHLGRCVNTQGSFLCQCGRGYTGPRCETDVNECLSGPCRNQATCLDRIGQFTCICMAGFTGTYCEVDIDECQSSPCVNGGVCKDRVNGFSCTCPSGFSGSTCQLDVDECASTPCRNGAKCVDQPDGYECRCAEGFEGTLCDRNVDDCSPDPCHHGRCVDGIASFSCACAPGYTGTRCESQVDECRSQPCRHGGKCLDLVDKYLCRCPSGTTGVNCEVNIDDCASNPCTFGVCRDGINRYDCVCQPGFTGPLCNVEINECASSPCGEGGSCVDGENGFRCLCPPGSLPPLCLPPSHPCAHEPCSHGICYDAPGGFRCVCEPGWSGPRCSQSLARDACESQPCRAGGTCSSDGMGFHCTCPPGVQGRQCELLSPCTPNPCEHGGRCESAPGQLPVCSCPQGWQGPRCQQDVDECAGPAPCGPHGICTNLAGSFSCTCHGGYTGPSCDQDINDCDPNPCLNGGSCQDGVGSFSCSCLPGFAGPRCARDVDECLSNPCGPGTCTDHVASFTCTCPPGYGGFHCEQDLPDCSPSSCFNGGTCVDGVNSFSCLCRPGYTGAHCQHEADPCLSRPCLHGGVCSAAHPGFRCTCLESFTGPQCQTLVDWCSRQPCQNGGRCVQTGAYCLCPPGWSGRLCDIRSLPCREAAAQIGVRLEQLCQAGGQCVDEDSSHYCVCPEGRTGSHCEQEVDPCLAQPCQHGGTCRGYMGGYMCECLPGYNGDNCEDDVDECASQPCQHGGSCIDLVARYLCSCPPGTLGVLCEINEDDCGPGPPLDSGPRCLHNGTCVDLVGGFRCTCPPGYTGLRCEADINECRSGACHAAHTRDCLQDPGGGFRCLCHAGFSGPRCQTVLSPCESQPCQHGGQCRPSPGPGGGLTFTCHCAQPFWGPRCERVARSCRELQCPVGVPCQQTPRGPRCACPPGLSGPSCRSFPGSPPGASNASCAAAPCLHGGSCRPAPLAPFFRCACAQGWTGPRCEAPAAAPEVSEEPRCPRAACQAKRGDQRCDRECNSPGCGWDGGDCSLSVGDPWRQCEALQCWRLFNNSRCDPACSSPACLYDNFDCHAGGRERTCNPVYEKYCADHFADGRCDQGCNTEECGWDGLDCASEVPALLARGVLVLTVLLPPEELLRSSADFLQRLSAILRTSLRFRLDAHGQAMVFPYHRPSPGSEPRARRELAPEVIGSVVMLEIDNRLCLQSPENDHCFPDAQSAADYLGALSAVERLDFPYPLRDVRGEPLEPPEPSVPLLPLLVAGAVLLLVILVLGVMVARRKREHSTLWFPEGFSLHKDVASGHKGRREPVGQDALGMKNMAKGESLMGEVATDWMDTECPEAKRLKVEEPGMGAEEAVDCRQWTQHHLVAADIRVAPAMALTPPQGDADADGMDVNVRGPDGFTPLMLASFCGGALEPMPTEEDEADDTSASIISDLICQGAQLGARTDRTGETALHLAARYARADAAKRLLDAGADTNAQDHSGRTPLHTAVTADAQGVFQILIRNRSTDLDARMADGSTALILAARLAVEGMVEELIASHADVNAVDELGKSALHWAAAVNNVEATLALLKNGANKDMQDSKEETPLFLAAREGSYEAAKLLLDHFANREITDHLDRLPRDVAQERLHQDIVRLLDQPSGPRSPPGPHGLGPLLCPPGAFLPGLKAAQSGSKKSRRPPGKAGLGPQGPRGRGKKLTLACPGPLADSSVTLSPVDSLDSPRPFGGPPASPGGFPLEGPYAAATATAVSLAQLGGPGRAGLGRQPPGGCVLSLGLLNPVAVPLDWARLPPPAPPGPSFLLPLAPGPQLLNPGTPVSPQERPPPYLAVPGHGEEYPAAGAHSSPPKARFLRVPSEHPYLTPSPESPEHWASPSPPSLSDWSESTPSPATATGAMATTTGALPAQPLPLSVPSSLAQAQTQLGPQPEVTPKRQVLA
Sequence of Torsin-1A-interacting protein 2 (Homo sapiens) (Q8NFQ8 whole entry, looked up): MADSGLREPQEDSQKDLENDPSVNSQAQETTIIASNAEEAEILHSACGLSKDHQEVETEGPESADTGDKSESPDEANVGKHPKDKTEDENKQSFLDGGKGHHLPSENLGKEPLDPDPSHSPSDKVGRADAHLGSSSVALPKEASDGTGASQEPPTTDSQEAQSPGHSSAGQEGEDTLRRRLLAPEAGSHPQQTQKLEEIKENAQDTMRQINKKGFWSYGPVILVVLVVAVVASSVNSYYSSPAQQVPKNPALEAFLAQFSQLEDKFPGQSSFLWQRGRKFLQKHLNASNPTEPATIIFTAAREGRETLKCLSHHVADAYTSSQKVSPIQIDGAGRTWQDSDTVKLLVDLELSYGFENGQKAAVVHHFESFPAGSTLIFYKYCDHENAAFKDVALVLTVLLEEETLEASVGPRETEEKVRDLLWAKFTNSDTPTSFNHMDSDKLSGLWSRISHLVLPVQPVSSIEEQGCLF

Turning to `CCOC(=O)C1=CC[C@@H](c2cc(Cl)ccc2Cl)N(S(=O)(=O)c2ccc(C)cc2)[C@H]1c1ccc(OC)cc1`, the composite z-score in test [1] was -0.393; in test [5] it was 0.506; in [7], 0.754; in test [8], -0.546; in test [9], -0.329; in test [10], 0.379. The z-score was 1.31 (inactive) in [2], 2.17 (inactive) in test [3], 1.43 (inactive) in test [4] and -0.0891 (inactive) in test [6].

`COc1ccc(C#Cc2ccc3c(c2)[C@]2(C(=O)N3)[C@H](C(=O)N3CCc4cc(OC)c(OC)cc4C3)[C@H]3C(=O)O[C@H](c4ccccc4)[C@H](c4ccccc4)N3[C@@H]2c2ccc(O)cc2)cc1`: the composite z-score in [1] was 1.57; in test [5], 2.28; in test [7] it was -0.143; in test [8], 0.875; in test [9], 1.01; in [10], -0.0142. In addition, the z-score was 1.36 (inactive) in test [2], 1.14 (inactive) in test [3], 1.91 (inactive) in [4] and -0.384 (inactive) in test [6].

For `CC(C)(C)OC(=O)CC[C@@]1(C(=O)O)N=C(c2ccc(OCCCO)cc2)O[C@@H]1c1ccccc1CN=[N+]=[N-]`, the composite z-score in test [1] was 1.29; in test [5], 2.84; in test [7], 0.36; in [8], -0.195; in [9], 0.44; in test [10] it was 0.272. Moreover, the z-score in [2] was 0.947 (inactive); in test [3], 0.642 (inactive); in test [4], 0.0515 (inactive); in test [6], 0.882 (inactive).

Consider `O=C1O[C@@H](c2ccccc2)[C@@H](c2ccccc2)N2[C@@H](c3ccc(O)cc3)[C@]3(C(=O)Nc4ccccc43)[C@@H](C(=O)Nc3nc4ccccc4s3)[C@H]12`, for which the composite z-score in test [1] was 1.51; in test [5], 2.77; in test [7] it was -0.15; in test [8], 0.797; in [9], 0.881; in [10] it was -0.132. Besides, the z-score in test [2] was 0.813 (inactive); in test [3] it was 0.849 (inactive); in test [4], 1.4 (inactive); in [6], -0.0768 (inactive).

Regarding `COC(=O)[C@H](Cc1ccccc1)N1CC(/C=C/C2CC2)=C[C@@H]1[C@@H](O)Cc1ccccc1`, the composite z-score was determined as 1.46 in [1]; 1.66 in [5]; 0.0166 in test [7]; 0.685 in [8]; 0.9 in [9]; 0.009 in test [10]. Besides, the z-score was 0.107 (inactive) in [2], -3.04 (inactive) in test [3], 0.423 (inactive) in test [4] and 0.559 (inactive) in test [6].

Turning to `O=C(CCCCCCC(=O)Nc1ccccc1)N/N=C/c1ccccc1`, the composite z-score in [1] was -0.998; in [5] it was -0.743; in [7] it was -0.105; in test [8] it was -0.361; in [9], -0.783; in test [10] it was -0.117. Also, the z-score in [2] is 0.507 (inactive); in [3], 0.0263 (inactive); in test [4] it was 1.06 (inactive); in [6], 0.195 (inactive).

In the case of `CC(C)NC(=O)[C@@]1(C)c2ccccc2C(=O)N(C(C)C)[C@H]1c1ccc(CO)cc1`, the composite z-score in test [1] is 1.45; in test [5] it was 3.47; in test [7] it was -0.0466; in [8] it was -0.781; in test [9], 0.165; in [10] it was -0.227. Also, the z-score in test [2] was -0.501 (inactive); in test [3], -1.63 (inactive); in [4], -0.471 (inactive); in [6] it was -0.297 (inactive).

With `COc1ccc([Si](C)(C)[C@H]2[C@H](CCn3cc([C@H](O)c4ccccc4)nn3)O[C@@]3(C(=O)N(Cc4ccc(N5CCC5=O)cc4)c4ccccc43)[C@@H]2C)cc1`, the composite z-score in test [1] is 1.57; in test [5], 0.588; in test [7] it was -0.184; in [8], 1.05; in test [9], 0.698; in test [10] it was -0.0953. In addition, the z-score in [2] was -0.509 (inactive); in test [3], 0.158 (inactive); in test [4], 2.14 (inactive); in [6], 1.15 (inactive).

Turning to `O=C1OC[C@@H](c2ccccc2)N2CC(/C=C/c3ccccc3)=CC12` (stereo not given in full), the composite z-score is -1.07 in test [1]; -0.79 in test [5]; -0.158 in [7]; -1.37 in test [8]; -0.0841 in test [9]; -0.425 in test [10]. The z-score in test [2] was 0.0482 (inactive); in test [3], -1.27 (inactive); in test [4], 0.321 (inactive); in test [6], 0.701 (inactive).

On to `COC(=O)[C@@]1(Cc2ccccc2)[C@H]2c3cc(C(=O)N4CCCC4)n(Cc4ccsc4Br)c3C[C@H]2CN1C(=O)c1ccccc1`, for which the composite z-score in [1] was 0.12; in test [5], 3.43; in [7], 0.41; in test [8] it was -0.142; in [9], 1.05; in [10], 0.272. In addition, the z-score was 0.333 (inactive) in test [2], 1.22 (inactive) in test [3], 1.35 (inactive) in [4] and -0.575 (inactive) in test [6].

In the case of `COCCOC(=O)N1C(=O)[C@@]2(c3cc(C#CC4=CCCCC4)ccc31)[C@H](c1ccc(O)cc1)N1[C@H](c3ccccc3)[C@H](c3ccccc3)OC(=O)[C@H]1[C@@H]2C(=O)Nc1nc2ccccc2s1`, the composite z-score is 1.54 in test [1]; 3.5 in test [5]; -0.141 in test [7]; 0.824 in test [8]; 1.04 in [9]; 0.178 in test [10]. For the same molecule, the z-score is 0.724 (inactive) in test [2], 0.0687 (inactive) in test [3], 0.801 (inactive) in test [4] and -0.249 (inactive) in test [6].

Turning to `COc1cc(CO)cc(I)c1O[C@H]1C=C(C(=O)NCCO)C[C@@H](NCc2ccccc2F)[C@@H]1O`, the composite z-score is 1.13 in test [1]; 0.491 in [5]; -0.0943 in [7]; 1.05 in test [8]; 0.75 in [9]; -0.151 in [10]. Also, the z-score was 2.24 (inactive) in test [2], -3.89 (inactive) in test [3], 0.519 (inactive) in [4] and 1.77 (inactive) in test [6].

As for `[N-]=[N+]=Nc1ccccc1C[C@@]1(C(=O)O)N=C(c2ccc(OCCCO)cc2)O[C@@H]1c1ccccc1`, the composite z-score in test [1] is 0.616; in test [5], 3.43; in [7], 0.0917; in test [8], -0.272; in [9], 0.697; in test [10], -0.0952. For the same molecule, the z-score in test [2] is -0.0525 (inactive); in test [3], -0.85 (inactive); in test [4], -1.45 (inactive); in test [6] it was -0.0393 (inactive).

For the molecule `O=C1O[C@H](c2ccccc2)[C@H](c2ccccc2)N2[C@H]1[C@@H](C(=O)O)[C@]1(C(=O)Nc3ccccc31)[C@H]2c1ccc(O)cc1`, the composite z-score in test [1] is 0.548; in test [5], 1.87; in [7], -0.166; in [8], -0.317; in [9], -0.188; in [10] it was -0.257. Moreover, the z-score in test [2] is 1.34 (inactive); in test [3] it was 0.278 (inactive); in [4], 0.3 (inactive); in [6] it was -0.423 (inactive).
